Experimental data: PubChem BioAssay (NCATS)
Results filed as inconclusive are left out. A call without a number means that no potency is given here. The source made the active and inactive calls. Calls come from the whole dose curve; as a rule, active = well fitted cell-killing curve with a large enough effect; inconclusive = small, poorly fitted or top-dose-only effect, or effect the other way; inactive = no such curve, though single readings can be large or run the other way.

Experiment: Quantitative High-Throughput drug screen in 47 multiple myeloma cell lines against the NCATS MIPE library collection: XG6_PLB cell viability assay (AID 1919865); note: nearly all actives have a fitted effect of over 40% in size
Conditions: XG6 myeloma viability, CellTiter-Glo ATP luminescence, 48 h; series mostly up to 45.8 µM
Description: PI: Beverly A. Mock Ph.D.
Laboratory of Cancer Biology and Genetics,
Center for Cancer Research, National Cancer Institute,
National Institute of Health, Bethesda, Maryland
Drug resistance and disease progression are common in multiple myeloma (MM) patients, underscoring the need for new therapeutic combinations. […] We hypothesized that effective combinations would reduce MYC expression and enhance p16 activity. […] These preclinical data identify potentially useful drug combinations for evaluation in drug-resistant MM and reveal potential mechanisms of combined drug sensitivity.
Described herein is the primary MIPE qHTS used to cherrypick compounds. Validated compounds were then further tested for potential synergistic activiy.
[1] Peat TJ, Gaikwad SM, Dubois W, Gyabaah-Kessie N, Zhang S, Gorjifard S, Phyo Z, Andres M, Hughitt VK, Simpson RM, Miller MA, Girvin AT, Taylor A, Williams D, D'Antonio N, Zhang Y, Rajagopalan A, Flietner E, Wilson K, Zhang X, Shinn P, Klumpp-Thomas C, McKnight C, Itkin Z, Chen L, Kazandijian D, Zhang J, Michalowski AM, Simmons JK, Keats J, Thomas CJ, Mock BA. Drug combinations identified by high-throughput screening promote cell cycle transition and upregulate Smad pathways in myeloma. Cancer Lett. 2023 Aug 1;568:216284. doi: 10.1016/j.canlet.2023.216284. Epub 2023 Jun 24. PMID: 37356470; PMCID: PMC10408729.
SEQUENCE No. (e.g., 1, 2, 3, etc.); […] (e.g., Cells, Incubation, Reagent, etc.); VALUE and DESCRIPTION.
1; Cells; 5 uL; white, solid bottom 1536-well Greiner assay plate.
2; Compounds; 23 nL; Kalypsis pin tool (Wako USA) equipped with a 1536-well pin head to transfer to the assay plates.
3; Incubation; 48 hours; 37C incubation.
4; Reagent;5uL; CellTiter Glo (Promega).
5; Detector; 425V; Luminescence; Viewlux PerkinElmer.
NOTES (numbers refer to Sequence numbers above)
1. The cell-based screening methods employed in this study were like those previously published. Briefly, the corresponding myeloma cell lines were screened in 1,536-well plates with 500 cells, 5-uL per well for inhibition of cell viability (assessed by measuring ATP levels with CellTiterGlo).
2. NCATS MIPE 4.0 library of approved and investigational drugs were added using the Kalypsis pin tool. Wells treated with DMSO only for 100% viability and media only for 0% viability were used as controls.
3. The assay plates were covered and incubated for 48 hours in a 37C, 5% CO2 incubator with controlled humidity.
4. After 48 hours, CellTilter-GloTM luminescent substrate mix (Promega) reagent was added to the assay plate and plates we incubated for 5 min at room temperature.
5. Signal was measured as median relative luminescence units on a ViewLux (PerkinElmer) multiplate reader.
[1] Heske CM, Davis MI, Baumgart JT, Wilson K, Gormally MV, Chen L, Zhang X, Ceribelli M, Duveau DY, Guha R, Ferrer M, Arnaldez FI, Ji J, Tran HL, Zhang Y, Mendoza A, Helman LJ, Thomas CJ. Matrix Screen Identifies Synergistic Combination of PARP Inhibitors and Nicotinamide Phosphoribosyltransferase (NAMPT) Inhibitors in Ewing Sarcoma. Clin Cancer Res. 2017 Dec 1;23(23):7301-7311. doi: 10.1158/1078-0432.CCR-17-1121. Epub 2017 Sep 12. PMID: 28899971; PMCID: PMC6636827.
Potency is the fitted concentration of half-maximal effect.

| SMILES | Potency |
| --- | --- |
| CC(NC(C)(C)C)C(=O)c1cccc(Cl)c1 (stereo unspecified) | inactive |
| C[C@]12CC[C@H]3[C@@H](CC[C@@]45O[C@H]4C(O)=C(C#N)C[C@]35C)[C@H]1CC[C@H]2O | inactive |
| C[C@](O)(CS(=O)(=O)c1ccc(F)cc1)C(=O)Nc1ccc(C#N)c(C(F)(F)F)c1 | 0.148 µM (active) |
| O=P1(N(CCCl)CCCl)NCCCO1 (stereo unspecified) | inactive |
| CC(C)c1cccc(C(C)C)c1O | inactive |
| C[C@]12CC[C@@H]3c4ccc(OC(=O)N(CCCl)CCCl)cc4CC[C@H]3[C@@H]1CC[C@@H]2OP(=O)(O)O | inactive |
| CCC1(c2ccc(N)cc2)CCC(=O)NC1=O (stereo unspecified) | inactive |
| CC(C)C[C@H](CN)CC(=O)O | inactive |
| CN1C(=O)COc2c(C(=O)NC3CN4CCC3CC4)cc(Cl)cc21 (stereo unspecified) | inactive |
| CN1C(=O)CCS(=O)(=O)C1c1ccc(Cl)cc1 (stereo unspecified) | 18.7 µM (active) |
| O=C(O)CCCc1ccc(N(CCCl)CCCl)cc1 | 11.8 µM (active) |
